Compound activity from PubChem.
Most compounds without a hit are left out; they make up all but 2.5% or so of the library.
UBC13 inh: blocks human UBC13 polyubiquitin chain formation; P61088; TR-FRET; inhibition, % at 20 µM; hit rate 0.47% among 330,000; AID 485273; in the data active = inhibition above about 45%, passing the limit was not always enough
Target sequence (P61088 whole entry, looked up): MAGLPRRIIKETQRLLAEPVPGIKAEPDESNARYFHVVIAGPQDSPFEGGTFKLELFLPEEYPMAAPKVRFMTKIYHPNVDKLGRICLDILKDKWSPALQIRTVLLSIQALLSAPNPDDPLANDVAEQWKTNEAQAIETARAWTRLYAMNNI
MEKK2 WT-MEK5: raises or lowers MEK5 binding to wildtype human MEKK2 PB1 domain. Q9Y2U5. bead flow cytometry, Alexa488-MEK5 binding to MEKK2 WT; actives lie on both sides. binding response (% of control), % at 10 µM. hit rate 1.1% among 290,000. AID 1531; in the data active = binding response below about 67% or above about 130%
MEKK2mut PB1 HTS: signal of MEK5 binding to mutant human MEKK2 PB1 domain | hit rate 0.35% among 290,000 | percent response, % at 10 µM | bead flow cytometry, Alexa488-MEK5 binding to MEKK2 mutant; in the data active = percent response above about 24%, passing the limit was not always enough
Rce1 inhib: yeast Ras-converting enzyme inhibition; yeast membranes, quenched prenylated peptide cleavage fluorescence; calls only; hit rate 0.27% among 290,000; AID 2563;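 active = fall in fluorescence gain of 50% or more versus controls, with final raw signal at or below 3038400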
Target sequence (Q03530 whole entry, looked up): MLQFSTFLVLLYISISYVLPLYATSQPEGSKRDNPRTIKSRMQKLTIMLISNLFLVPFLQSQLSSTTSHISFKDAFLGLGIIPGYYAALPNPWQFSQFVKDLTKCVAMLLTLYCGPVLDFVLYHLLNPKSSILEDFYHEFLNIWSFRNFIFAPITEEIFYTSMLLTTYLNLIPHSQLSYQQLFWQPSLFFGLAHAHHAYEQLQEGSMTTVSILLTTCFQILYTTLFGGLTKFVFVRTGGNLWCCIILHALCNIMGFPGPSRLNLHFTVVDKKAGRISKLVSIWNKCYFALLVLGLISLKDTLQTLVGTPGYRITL
MEKK3 PB1 HTS: MEKK3-MEK5 PB1 interaction, increase or decrease; Q99759; bead-based flow cytometry, Alexa488-MEK5 binding to MEKK3; actives lie on both sides; 0 = blocked by unlabeled MEK5, 100 = vehicle; binding response (% of control), % at 10 µM; hit rate 1.4% among 290,000; AID 1529;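 active = binding response more than 3 SD above or below the average of its plate-row segment, actives on both sides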;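 note: Alexa488 bead fluorescence after subtracting the streptavidin-only scavenger bead signal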
MEKK2wt confirm: raises or lowers MEK5 binding to wildtype human MEKK2, retest. hit rate 2.4% among 5,900. binding response (% of control), % at 10 µM. bead flow cytometry, Alexa488-MEK5 binding to MEKK2 WT; actives lie on both sides. shares compounds with MEKK3 PB1 HTS; in the data active = binding response below about 16% or above about 210%; inactive = in between
MEKK2mut-MEK5: signal of MEK5 binding to mutant human MEKK2, retest; hit rate 2% among 5,900; bead flow cytometry, Alexa488-MEK5 binding to MEKK2 mutant; percent response, % at 10 µM; shares compounds with MEKK3 PB1 HTS; AID 1893; in the data active = percent response mostly above about 71%, no sharp cut-off; inactive = mostly below about 38%;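 note: higher means compound restores mutant binding toward wildtype level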
MEKK3-MEK5 inh: confirmation of inhibitors of MEK5 binding to human MEKK3. shares compounds with MEKK3 PB1 HTS. bead flow cytometry, Alexa488-MEK5 binding to MEKK3; hits give low values. binding response (% of control), % at 10 µM. hit rate 1.8% among 5,900;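 active = binding response below 72% of control, or above a set upper limit, though filed actives all read lower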;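 note: lower values mean stronger disruption of MEK5 binding to MEKK3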
Casp3 counter: inhibits human caspase-3 in UBC13 counter-screen; shares compounds with UBC13 inh; Recombinant caspase-3, Caspase-Glo 3/7 luminescence, 60 min; inhibition, % at 20 µM; hit rate 4% among 1,400;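 active = mean inhibition across replicates above about 26%, limit read from the data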
Target sequence (P42574 whole entry, looked up): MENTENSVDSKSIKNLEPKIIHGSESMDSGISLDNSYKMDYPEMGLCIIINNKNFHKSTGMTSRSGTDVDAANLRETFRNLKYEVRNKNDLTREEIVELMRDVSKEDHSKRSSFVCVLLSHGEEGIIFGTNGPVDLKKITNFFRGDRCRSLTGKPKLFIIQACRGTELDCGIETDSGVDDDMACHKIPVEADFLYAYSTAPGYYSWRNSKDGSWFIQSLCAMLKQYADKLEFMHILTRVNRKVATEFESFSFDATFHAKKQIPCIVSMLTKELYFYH
UBC13 confirm: human UBC13 polyubiquitin inhibition, confirmed; shares compounds with UBC13 inh; UBC13 polyubiquitination, TR-FRET, biochemical; inhibition, % at 10 µM; hit rate 68% among 1,400; AID 488859; in the data active = inhibition above about 45%
A number is an active result; 0 = inactive; - = not tested or not shown; [ ] = another dose, or the depositor's remark.

SMILES	UBC13 inh	MEKK2 WT-MEK5	MEKK2mut PB1 HTS	Rce1 inhib	MEKK3 PB1 HTS	others
CCN1C(=O)C(=C/C=C/c2ccco2)C(=O)N(CC)C1=S	0	59[inhibitor]	0	0	0	MEKK2wt confirm=0;MEKK2mut-MEK5=0;MEKK3-MEK5 inh=0
CC12CNCC(C)(CNC1)C2O (stereo unspecified)	57	-	-	0	-	Casp3 counter=0;UBC13 confirm=0
N=C1c2ccccc2CN1c1ncccn1	0	0	0	-	0
N#CC(C#N)=NNc1ccc(-n2ccc(C(F)(F)F)n2)cc1	0	0	0	0	0
O=C(c1ccccc1F)c1cn(Cc2ccc(F)cc2)c2ccccc12	0	0	0	0	0
C=C(C)[C@@H]1C2C(=O)O[C@H]1[C@H]1OC(=O)[C@@]34OC3C[C@]2(O)[C@@]14C (stereo partly specified)	0	-	-	-	-
Cc1ccccc1-c1nc(CS(=O)CC(=O)N2CCC3(CC2)OCCO3)c(C)o1 (stereo unspecified)	0	0	0	0	0
C/C(=N\NP(=S)(c1ccccc1)c1ccccc1)c1ccc(O)cc1O	0	0	0	0	0
CCN1CCN(CC(=O)c2c(C)n(Cc3ccccc3)c3ccc(OC)cc23)CC1	0	0	0	0	0
COc1cc2c(c(OC)c1OC)-c1ccc(O)c(=O)cc1[C@@H](N)CC2	100	-	-	-	-	Casp3 counter=0;UBC13 confirm=93
COc1ccccc1CCNC1C2CC3CC(C2)CC1C3 (stereo unspecified)	0	0	0	0	0
CCCCCn1cc(C(=O)C(=O)N2CCOCC2)c2ccccc21	0	0	0	0	0
O=C(C(=O)N1CCOCC1)c1cn(Cc2ccc(F)cc2)c2ccccc12	45	0	0	0	0	Casp3 counter=0;UBC13 confirm=0
COCCNC(=O)CN1C(=O)CN=C(c2ccccc2)c2ccccc21	0	0	0	0	0
Cc1cc(C)n(-c2ccc(NN=C(C#N)C#N)cc2)n1	0	43[inhibitor]	0	0	40[inhibitor]	MEKK2wt confirm=0;MEKK2mut-MEK5=0;MEKK3-MEK5 inh=0
C#C[C@@]1(O)CCC2C3CCC4=C/C(=N/OCC(=O)NC(CCC(N)=O)C(=O)O)CC[C@]4(C)C3CC[C@@]21C (stereo partly specified)	0	0	0	0	0
Cc1ccc2c(c1)C1CN(C)CCC1N2C(=O)c1ccco1 (stereo unspecified)	0	0	0	0	71[inhibitor]	MEKK2wt confirm=0;MEKK2mut-MEK5=0;MEKK3-MEK5 inh=0
COc1cc2c(c(OC)c1OC)-c1ccc(C(=O)O)cc1[C@@H](NC(C)=O)CC2	0	0	0	0	0
O=C1NC(=S)NC(=O)C1C/C=C/c1ccccc1	0	-7.0[inhibitor]	0	0	0	MEKK2wt confirm=0;MEKK2mut-MEK5=0;MEKK3-MEK5 inh=0
Cc1ccc(C)c(NC(=O)CCNC(=O)N2C[C@H]3C[C@@H](C2)c2cccc(=O)n2C3)c1	0	0	0	0	0
COc1ccc2[nH]c(C)c(CCNCc3cccnc3)c2c1	0	-	-	-	-
Cc1ccsc1-c1nc(CSCC(=O)N2CCC3(CC2)OCCO3)c(C)o1	0	0	0	0	123	MEKK2wt confirm=0;MEKK2mut-MEK5=0;MEKK3-MEK5 inh=0
OCC1CO1 (stereo unspecified)	0	-	-	-	-
Cc1ccc2c(c1)C1CN(C)CCC1N2C(=O)Nc1cccc(Cl)c1 (stereo unspecified)	0	0	0	0	0
CCN(CC)CCCNC(=O)c1c(O)c2ccccc2n(Cc2ccccc2)c1=O	53	0	0	0	0	Casp3 counter=0;UBC13 confirm=74
SMILES	UBC13 inh	MEKK2 WT-MEK5	MEKK2mut PB1 HTS	Rce1 inhib	MEKK3 PB1 HTS	others
COc1ccc2c(c1)c(C(=O)CN1CCN(C)CC1)c(C)n2Cc1ccccc1	0	141	0	-	0	MEKK2wt confirm=0;MEKK2mut-MEK5=0;MEKK3-MEK5 inh=0
NC(N)=Nc1ccc2[nH]c3c(c2c1)C[C@@]1(O)[C@H]2Cc4ccc(O)c5c4[C@@]1(CCN2CC1CC1)[C@H]3O5	53	-	-	-	-	Casp3 counter=0;UBC13 confirm=0
O=P1(NCCCl)OCCCN1CCCl (stereo unspecified)	46	-	-	-	-	Casp3 counter=0;UBC13 confirm=0
NC(N)=N/N=C/c1cn(-c2ccccc2)nc1-c1cccs1	79	184	0	0	0	Casp3 counter=0;UBC13 confirm=85
CCOc1c(Cl)cc(CNCCc2c[nH]c3ccccc23)cc1OC	0	156	0	0	0	MEKK2wt confirm=0;MEKK2mut-MEK5=0;MEKK3-MEK5 inh=0
N=c1c[n+](C2CCCCC2)[n-]o1	0	0	0	0	0
Cc1nn(Cc2ccccc2)c(C)c1C(=O)OCC(=O)Nc1cccc(S(N)(=O)=O)c1	0	0	0	0	0
Nc1ccc2c(c1)Cc1ccccc1-2	0	0	0	0	133	MEKK2wt confirm=0;MEKK2mut-MEK5=0;MEKK3-MEK5 inh=0
COCCCNC(=O)c1c(NC(=O)c2ccccc2)n(Cc2ccccc2)c2nc3ccccc3nc12	49	0	0	0	0	Casp3 counter=0;UBC13 confirm=0
OCC(Cl)CCl (stereo unspecified)	0	-	-	-	-
CCc1cccc(C)c1NC(=S)N1CC2CC(C1)c1cccc(=O)n1C2 (stereo unspecified)	0	0	0	0	0
CC1=C(/C=C/c2ccccc2)CCN(C)C1	0	0	0	0	0
CC(C)N1C(=O)/C(=C/C=C/c2ccco2)C(=O)N(Cc2ccco2)C1=O	0	0	0	0	0
COc1ccccc1CCNCc1cccc(C(F)(F)F)c1	52	0	0	0	0	Casp3 counter=0;UBC13 confirm=0
COC(=O)C1=C(c2ccc(OCc3ccccc3)cc2)C[C@@H]2CC[C@H]1N2C(=O)NC1CCN(Cc2ccccc2)CC1	55	-	-	-	-	Casp3 counter=0;UBC13 confirm=0
Cc1ccc2[nH]c(C)c(CCNCc3ccco3)c2c1	0	0	0	0	0
CCN(CC)CCNC(=O)c1c(O)c2ccccc2n(Cc2ccccc2)c1=O	0	0	0	0	0
Cc1[nH]c2ccc(OC(F)(F)F)cc2c1CCNCc1ccc(Cl)cc1	0	174	37	0	0	MEKK2wt confirm=0;MEKK2mut-MEK5=0;MEKK3-MEK5 inh=0
CCOc1cc(CNCCc2c[nH]c3ccccc23)cc(Cl)c1OCC	0	0	0	0	0
COc1ccc(-n2nc(C(=O)NCC(=O)N3CCC4(CC3)OCCO4)c3ccccc3c2=O)cc1Cl	0	0	0	0	0
O=C(C(=O)N1CCOCC1)c1cn(Cc2ccccc2Cl)c2ccccc12	54	0	0	0	0	Casp3 counter=0;UBC13 confirm=53
CCCCCCCSc1cc(OC)c(CCNC)cc1OC	51	149	0	0	0	MEKK2wt confirm=0;MEKK2mut-MEK5=0;MEKK3-MEK5 inh=0;Casp3 counter=0;UBC13 confirm=62
Oc1ccc2c3c1O[C@H]1[C@@H](O)CC[C@@]4(O)[C@@H](C2)N(CC2CCC2)CC[C@]314	0	-	-	0	-
COc1cc(C)c(CNCCc2c[nH]c3ccccc23)cc1C	0	0	26	0	0	MEKK2wt confirm=0;MEKK2mut-MEK5=0;MEKK3-MEK5 inh=69
CCOc1cccc(CNCCc2c(C)[nH]c3ccc(OC(F)(F)F)cc23)c1O	0	150	0	0	0	MEKK2wt confirm=0;MEKK2mut-MEK5=0;MEKK3-MEK5 inh=0
